Measurements from PubChem BioAssay.
Active and inactive are the calls of the source.

Key:
Albumin (Bos taurus) = Albumin (Bos taurus) (UniProt P02769); test: bovine serum albumin binders on microarray, profiling panel, artefact control for SMM control protein annotation, biochemical, small-molecule microarray, Alexa647 label, 635/667 nm fluorescence (AID 1118); details: BSA-A647 binding, fluorescence 635 nm, higher = more signal;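 further: score merges 667 nm emission intensity and signal-to-noise per printed compound spot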
Sequence of Albumin (Bos taurus) (P02769 whole entry, looked up): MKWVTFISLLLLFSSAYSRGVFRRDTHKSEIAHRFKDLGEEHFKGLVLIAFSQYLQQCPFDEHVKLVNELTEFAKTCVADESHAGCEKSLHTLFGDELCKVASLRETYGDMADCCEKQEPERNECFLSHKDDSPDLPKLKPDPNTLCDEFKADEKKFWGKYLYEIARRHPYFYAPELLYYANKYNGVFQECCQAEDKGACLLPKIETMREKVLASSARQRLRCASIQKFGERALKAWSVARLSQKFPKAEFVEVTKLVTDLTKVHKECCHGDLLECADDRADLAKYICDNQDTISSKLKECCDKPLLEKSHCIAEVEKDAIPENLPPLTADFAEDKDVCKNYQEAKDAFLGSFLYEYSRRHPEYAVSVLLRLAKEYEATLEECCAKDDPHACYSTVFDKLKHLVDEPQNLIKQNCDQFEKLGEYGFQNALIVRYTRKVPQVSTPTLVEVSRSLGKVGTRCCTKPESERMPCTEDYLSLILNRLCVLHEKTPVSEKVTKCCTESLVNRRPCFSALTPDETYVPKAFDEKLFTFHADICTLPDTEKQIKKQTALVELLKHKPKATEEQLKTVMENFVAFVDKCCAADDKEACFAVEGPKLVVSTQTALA

[1] = small-molecule microarray binders of probe aXIP, primary screen, biochemical, NeuroSMM set, 635/667 nm fluorescence (AID 1119); details: higher = more signal, called active from +8 up or from −8 down;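 further: probe is the protein aXip251-270 applied at 1 µg/mL to compound-printed slides; binding of probe to printed compounds measured as 667 nm fluorescence plus signal to noise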
[2] = small-molecule binders of probe aNOTCH3, primary screen, biochemical, small-molecule microarray, 635/667 nm fluorescence (AID 1120); details: higher = more signal;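 further: probe is a biotin-tagged antibody raised against NOTCH3 rather than NOTCH3 protein; score merges spot fluorescence near 667 nm with spot signal to noise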
[3] = small-molecule binders of probe aNOTCH2, primary screen, biochemical, small-molecule microarray, 635/667 nm fluorescence (AID 1121); details: higher = more signal;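 further: score merges feature fluorescence read at 667 nm with its signal to noise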
[4] = target: Carbonic anhydrase 2 (Homo sapiens) (UniProt P00918); test: CAII small-molecule binders, profiling panel, biochemical, small-molecule microarray, Alexa647-labelled CAII (AID 1122); details: CAII-A647 binding fluorescence, higher = more signal
[5] = COS7 lysate on small-molecule microarray, probe aHis, 635 nm (AID 1123); details: COS7 cell lysate, fluorescence, higher = more signal;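 further: z-score combines 667nm fluorescence intensity with signal-to-noise per printed compound spot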
[6] = compound binding in COS7 lysate, probe aLAP1, primary screen, cell lysate, small-molecule microarray (AID 1124); details: probe aLAP1, fluorescence, higher = more signal;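 further: lysate comes from COS7 cells expressing LAP1 and is applied at 0.3 µg/mL; score merges spot fluorescence near 667 nm with signal-to-noise over triplicate slides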
Sam68 (KHDRBS1) = test: Sam68 small-molecule binders, primary screen, biochemical, small-molecule microarray, 635 nm fluorescence (AID 1125); details: small-molecule microarray binding, higher = more signal;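 further: score merges 667 nm channel intensity with signal to noise over triplicate slides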
[7] = test system: Chordin-like protein 2 (CHRDL2); test: CHRDL2 small-molecule binders, primary screen, biochemical, small-molecule microarray, 635 nm fluorescence (AID 1126); details: small-molecule microarray binding, fluorescence 635 nm; higher = more signal;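 further: printed compound slides probed with Chrdl2 protein at 4 µg/mL for 1 h at 4 C; score merges 667 nm emission intensity with signal to noise over three replicate slides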
[8] = target: Concanavalin-A (Canavalia ensiformis) (UniProt P02866); test: ConA small-molecule binders, primary screen, artefact control for SMM control protein annotation, biochemical, small-molecule microarray, Alexa647 label, 635 nm (AID 1127); details: ConA-A647 binding fluorescence, higher = more signal;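 further: z combines 667 nm emission intensity with signal-to-noise across three replicate slides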
Sequence of Concanavalin-A (Canavalia ensiformis) (P02866 whole entry, looked up): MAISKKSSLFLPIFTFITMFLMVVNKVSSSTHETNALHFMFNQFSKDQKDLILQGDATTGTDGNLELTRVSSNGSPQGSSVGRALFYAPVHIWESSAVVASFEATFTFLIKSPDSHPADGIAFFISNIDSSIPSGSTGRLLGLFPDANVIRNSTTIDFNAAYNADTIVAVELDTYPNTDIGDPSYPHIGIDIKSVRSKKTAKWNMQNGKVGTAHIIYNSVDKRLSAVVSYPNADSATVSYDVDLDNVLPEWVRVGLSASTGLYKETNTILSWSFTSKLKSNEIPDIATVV

Compound	composite z-score (Albumin (Bos taurus))	composite Z-score [1]	composite z-score [2]	composite z-score [3]	composite z-score [4]	composite z-score [5]	composite z-score [6]	composite z-score (Sam68 (KHDRBS1))	composite z-score [7]	composite z-score [8]
CCC[C@@H]1C=C(C(=O)OCC)[C@H](c2ccccc2)N1S(=O)(=O)c1ccc(C)cc1	0.854	0.142 (inactive)	0.341	0.273	0.214	-0.0844	1.29	1.3	0.0538	1.11
COC(=O)[C@@]1(CCS(=O)(=O)c2ccccc2)N=C(c2ccc(OCCCO)cc2)O[C@H]1c1ccccc1N=[N+]=[N-]	0.827	-0.0127 (inactive)	0.0237	0.0196	0.356	2.92	0.406	1.3	0.889	1.11
CCOC(=O)C[C@H]1[C@H](OC(=O)c2ccc(-c3ccccc3)cc2)[C@@H](NC(=O)c2ccc3ccccc3c2)c2cc(OCCCO)ccc2N1C(=O)c1ccccc1	0.571	1.03 (inactive)	0.0351	-0.132	0.119	0.916	0.14	1.16	-0.126	0.353
O=C1C2C=CC(C(O)c3cccs3)N(Nc3ccccc3)C2C(=O)N1c1ccccc1 (stereo not given)	0.21	0.353 (inactive)	0.0864	-0.0731	0.787	-0.0142	-0.646	-0.0232	0.568	0.0148
C=C(/C(=C/C[C@H](OC(=O)c1ccncc1)c1ccccc1OCCO)c1cc(C(=O)OC)ccc1OC)C(C)C	0.407	-0.104 (inactive)	-0.0288	-0.102	0.453	0.537	-0.0576	1.06	0.33	0.737
[N-]=[N+]=NCc1ccccc1[C@H]1OC(c2ccc(OCCCO)cc2)=N[C@@]1(Cc1ccccc1)C(=O)N1CCOCC1	0.912	0.475 (inactive)	0.754	0.294	0.55	2.97	0.204	1.3	-0.0573	1.14
Cc1c(NC(=O)/C(C#N)=C/c2ccc(Cl)cc2)c(=O)n(-c2ccccc2)n1C	0.87	1.5 (inactive)	0.029	-0.145	0.229	1.65	0.761	0.396	0.122	0.736
CCCC[C@@H]1C[C@H]1[C@@H](NC(=O)Cc1ccccc1)c1ccc(Cl)cc1	1.1	0.491 (inactive)	0.532	-0.129	0.69	2.76	0.323	1.31	-1.01	1.16
CN1C(=O)[C@]2(CCS(=O)(=O)c3ccccc3)N=C(c3ccc(OCCCO)cc3)O[C@@H]2c2ccccc21	0.568	0.222 (inactive)	0.0026	-0.121	0.531	2.81	0.354	1.2	0.502	0.838
CC(C)(C)OC(=O)CC[C@]1(C(N)=O)N=C(c2ccc(OCCCO)cc2)O[C@H]1c1ccccc1CN=[N+]=[N-]	0.712	0.523 (inactive)	0.761	0.234	0.981	3.63	0.666	1.33	-0.894	0.831
COCCOC(=O)N1C(=O)[C@@]2(c3cc(C#CCCO)ccc31)[C@H](c1ccccc1OCCO)N1[C@H](c3ccccc3)[C@H](c3ccccc3)OC(=O)[C@H]1[C@@H]2C(=O)N1CCc2cc(OC)c(OC)cc2C1	0.329	0.339 (inactive)	0.0562	-0.101	0.4	1.85	1.02	1.31	0.469	1.09
COCCOC(=O)N1C(=O)[C@@]2(c3cc(C#Cc4ccc(OC)cc4)ccc31)[C@H](C(=O)N1CCCCCCC1)[C@H]1C(=O)O[C@H](c3ccccc3)[C@H](c3ccccc3)N1[C@@H]2c1ccccc1OCCO	0.768	4.24 (inactive)	1.49	0.793	0.472	3	1.3	1.3	1.21	0.893
COCCOC(=O)N1C(=O)[C@@]2(c3cc(C#CC4=CCCCC4)ccc31)[C@H](C(=O)N1CCc3cc(OC)c(OC)cc3C1)[C@H]1C(=O)O[C@H](c3ccccc3)[C@H](c3ccccc3)N1[C@@H]2c1ccc(O)cc1	0.482	0.334 (inactive)	0.285	0.307	0.267	1.32	0.858	1.1	0.463	1.19
C=CCC(OC(C)=O)[C@@H]1[C@@H](N(Cc2cccc3ccccc23)C(=O)c2ccc(-c3ccccc3)cc2)c2cc(OCCCO)ccc2N1C(=O)c1ccc2ccccc2n1 (stereo not given in full)	0.192	-0.0401 (inactive)	0.119	-0.0639	0.0528	0.181	0.649	0.464	0.41	-0.288
O=C1O[C@H](c2ccccc2)[C@H](c2ccccc2)N2[C@H]1[C@@H](C(=O)N1CCN(c3ncccn3)CC1)[C@]1(C(=O)Nc3ccccc31)[C@H]2c1ccc(O)cc1	0.753	0.56 (inactive)	-0.0932	-0.0438	0.672	2.48	0.445	1.29	-0.0771	1.16
